Most compounds without a hit are left out; they make up all but 1.6% or so of the library.
gsp antagonist – antagonists of gsp mutant (McCune-Albright syndrome). gsp-mutant cells, cAMP HTRF, 30 min. hit rate 0.4% among 340,000. Potency, µM (top dose mostly 76.9 µM), for inactives: at the highest dose activity change, negative = inhibition, most hits filed as inhibitors; calls by dose curve; cell line not stated here;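 note: intracellular cAMP measured with PDE inhibitor Ro 20-1724 present during compound exposure; potency is the fitted concentration of half-maximal effect; % is set by controls: 0 for no effect and ±100 for the full control effect; nearly all actives have a fitted effect of over 65% in size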
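Cells, 2000/well, grown 16–24 h in DMEM 10% FBS with 0.5 mg/ml G418, then compounds plus […] (300 uM addition stock), 30 min at 37C. cAMP read by HTRF (cAMP-d2 and anti-cAMP antibody-K in lysis buffer) after 30 min RT.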
RXFP1 antagonist – RXFP1 (human) relaxin receptor antagonism; hit rate 0.59% among 350,000; activity change, negative = inhibition, % at 57.5 µM; HEK293-RXFP1, relaxin-stimulated cAMP HTRF, 30 min; stronger effect = lower value; AID 1259400;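 active = activity change of -60% or lower, but not beyond a set lower limit; inconclusive = change between -60% and -40%, or beyond the set limit; inactive = change above -40%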; note: % is set by controls: 0 for no effect and ±100 for the full control effect
Target sequence (Q9HBX9 whole entry, looked up): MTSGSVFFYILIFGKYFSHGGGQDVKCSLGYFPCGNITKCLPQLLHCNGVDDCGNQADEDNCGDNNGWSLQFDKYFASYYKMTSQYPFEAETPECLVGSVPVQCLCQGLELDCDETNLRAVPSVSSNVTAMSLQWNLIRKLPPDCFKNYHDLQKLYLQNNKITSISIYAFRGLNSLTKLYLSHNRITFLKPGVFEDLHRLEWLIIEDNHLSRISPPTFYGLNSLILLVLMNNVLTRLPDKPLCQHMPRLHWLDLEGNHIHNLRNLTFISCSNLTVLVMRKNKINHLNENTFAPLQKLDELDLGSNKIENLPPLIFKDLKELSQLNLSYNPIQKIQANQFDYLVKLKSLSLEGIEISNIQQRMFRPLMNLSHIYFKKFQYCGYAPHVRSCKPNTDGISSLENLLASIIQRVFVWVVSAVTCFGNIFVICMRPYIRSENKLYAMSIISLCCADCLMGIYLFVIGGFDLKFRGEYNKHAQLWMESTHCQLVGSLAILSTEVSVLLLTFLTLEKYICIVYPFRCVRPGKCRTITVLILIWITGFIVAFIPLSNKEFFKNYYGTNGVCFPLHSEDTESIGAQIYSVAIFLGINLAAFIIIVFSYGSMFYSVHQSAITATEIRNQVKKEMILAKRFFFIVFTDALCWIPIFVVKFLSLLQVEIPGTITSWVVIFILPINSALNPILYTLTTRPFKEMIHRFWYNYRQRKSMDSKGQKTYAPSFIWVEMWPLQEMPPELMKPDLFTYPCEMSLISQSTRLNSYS
gsp ag – gsp mutant agonism; gsp mutant cells, cAMP HTRF, 30 min; Potency, µM (series often up to 76.9 µM), without a hit: at the highest dose activation (cAMP increase), usual class: activators; hit rate 0.13% among 340,000; active = well fitted activation curve with a large enough effect; inconclusive = small, poorly fitted or top-dose-only effect, or another doubt; inactive = no such curve, though single readings can be large or run the other way; cell line not stated here;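 note: phosphodiesterase inhibitor Ro 20-1724 added with compounds to block cAMP breakdown; potency is the fitted concentration of half-maximal effect; nearly all actives have a fitted effect of over 60% in size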
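Cells stably selected in G418 were plated at 2000/well, grown 16-24 hr, then given compounds in DMSO with the PDE inhibitor […] (300 uM solution added) for 30 min at 37C; cAMP was read by HTRF.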
RXFP1 agonist – agonists of human relaxin receptor RXFP1; Q9HBX9; HEK293T-RXFP1 cAMP TR-FRET, 30 min; response scale: percent of porcine relaxin response, buffer zero; Potency, µM (doses to about 57.5 µM), without a hit: at the highest dose activation, actives largely listed as activators; hit rate 0.3% among 370,000; AID 2676; active = well fitted activation curve with a large enough effect; inconclusive = small, poorly fitted or top-dose-only effect; note: potency is the fitted concentration of half-maximal effect; % is set by controls: 0 for no effect and ±100 for the full control effect; nearly all actives have a fitted effect of over 60% in size
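HEK293 cells stably expressing RXFP1, treated 30 min at 37C with compounds plus PDE4 inhibitor Ro 20174; cAMP measured by HTRF TR-FRET. Normalized to buffer and 29 nM porcine relaxin; EC50 by Hill fit.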
Giardia kill – Giardia lamblia killing; activity change, % at 7.66 µM, hits read low; hit rate 0.15% among 340,000; Giardia lamblia trophozoite viability; AID 540267; in the data active = activity change below about -80%; inconclusive = between about -30% and that limit;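 note: parasites exposed to compound for two days anaerobically before the ATP read; % is set by controls: 0 for no effect and ±100 for the full control effect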
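Giardia trophozoites, 100 cells per well, were exposed to compounds for 48 hrs at 37 deg C under anaerobic conditions; viability was then read as ATP content by bioluminescence after 15-30 min at room temperature.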
Coupling enz – counter-screen for Giardia aldolase inhibitors: coupling enzyme system | coupling enzyme system counterscreen, AmpLite Red fluorescence | activity change, negative = inhibition, % at 58.2 µM, hits read low | hit rate 0.67% among 290,000 | AID 2472; in the data active = activity change below about -30%; note: % is set by controls: 0 for no effect and ±100 for the full control effect
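Fluorescence at 525 nm excitation and 598 nm emission measured inhibition of the coupled detection system without aldolase. Compounds (at 57.5 uM final) were preincubated 10 min at room temperature with coupling enzyme reagent before a 20 min substrate/AmpLite Red step.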
An asterisk follows results filed as active; [ ] = another dose, or the depositor's remark.

O=C(N/N=C/c1cccnc1)c1ccccc1OCc1ccc(Cl)cc1 was read as RXFP1 agonist 3% and Coupling enz -10.
Screening O=C(c1ccc2c(c1)OCO2)[C@@H]1[C@@H]2C(=O)N(C3CCCCC3)C(=O)[C@@H]2C2c3ccccc3C=CN21 (stereo not given in full) returned gsp antagonist -12%, RXFP1 antagonist -7, gsp ag 13%, RXFP1 agonist 4%, Giardia kill -21 and Coupling enz -36*.
`CCOc1ccc(NC(=O)CN(C)C(=O)c2cn3ccccc3n2)cc1OCC` gave gsp antagonist 8%, RXFP1 antagonist -8, gsp ag 2%[15.4 µM], RXFP1 agonist 1% and Giardia kill 7.
NNC(=O)CN1C(c2ccccc2Br)=Nc2ccc(Br)cc2C1c1ccccc1 (stereo not given) was read as gsp antagonist -17%, gsp ag 8%, RXFP1 agonist -1%, Giardia kill -5 and Coupling enz -38*.
COc1ccc(CNCCC(c2ccc3c(c2)OCO3)c2ccccc2OC)cc1 (stereo not given) was read as RXFP1 antagonist -72* and RXFP1 agonist 0%.
For CCCCC#CC1C=CC(Oc2cc(OC)c(OC)c(OC)c2)C(COC(=O)OCC)O1 (stereo not given) the results were Coupling enz -3.
Screening COc1ccc(CN2C(=O)c3cccnc3C2=O)cc1S(=O)(=O)N1CC(C)Oc2ccccc21 (stereo not given) returned gsp antagonist 12%, RXFP1 antagonist 3, gsp ag inconclusive, RXFP1 agonist inconclusive and Giardia kill 8.
For CCN(CC(=O)Nc1ccccc1OC)C(=O)/C=C/c1cccs1 the results were gsp antagonist -5%, RXFP1 antagonist -69*, gsp ag 9%[15.4 µM], RXFP1 agonist 1% and Giardia kill -4.
For C=C1CC2COC(=O)C2(Cc2ccc3ccccc3c2)C1 (stereo not given) the results were Coupling enz 0.
For COc1ccc(C(=O)N/N=C/c2ccc(N3CCOCC3)o2)cc1OC the results were gsp antagonist 5%, RXFP1 antagonist 1, gsp ag 2%, RXFP1 agonist 0%, Giardia kill 34 and Coupling enz -35*.
`Clc1ccc(-c2ccc(-c3nn4c(-c5ccco5)nnc4s3)o2)cc1` gave gsp antagonist -10%, RXFP1 antagonist 4, gsp ag -56% and Giardia kill 8.
`Cc1nc(SCc2ccc([N+](=O)[O-])cc2)n[nH]1` gave gsp antagonist 1%, RXFP1 antagonist -73*, gsp ag -24%, RXFP1 agonist 1%, Giardia kill -7 and Coupling enz -1.
Screening CN1CC2(Cc3cc([N+](=O)[O-])ccc31)C(=O)OC(C)(C)OC2=O returned Giardia kill -9.
`COc1ccc(S(=O)(=O)NCCSCc2cccs2)cc1` gave gsp antagonist 32µM*, RXFP1 antagonist -9, gsp ag -4%, RXFP1 agonist 0%, Giardia kill -2 and Coupling enz 2.
For N#C/C(=N\Nc1ccc(S(=O)(=O)N2CCOCC2)cc1)C(N)=S the results were gsp antagonist -21%, RXFP1 antagonist -22, gsp ag 5%[15.4 µM], RXFP1 agonist 0%, Giardia kill 19 and Coupling enz -1.
COc1cc2cc3c4c(cc(OC)c(OC)c4c2cc1OC)CCN3C was read as Coupling enz -45*.
C[C@H](CN1CCCC1)C(=O)c1ccc(C(F)(F)F)cc1 was read as RXFP1 antagonist 8.
O=C(CN1C(=O)C2CC=CCC2C1=O)Nc1ccccc1N1CCCC1 (stereo not given) was read as gsp antagonist inconclusive, RXFP1 antagonist -15, gsp ag 7%, RXFP1 agonist 0% and Giardia kill 8.
For COc1cc(C2Nc3cccc4cccc(c34)N2)ccc1O the results were gsp antagonist 0%, RXFP1 antagonist -70*, gsp ag 0%[15.4 µM], RXFP1 agonist -3%, Giardia kill -13 and Coupling enz -7.
CN1/C(=C\C(=O)c2cccnc2)C(C)(C)c2ccccc21 was read as gsp antagonist -6%, RXFP1 antagonist -23, gsp ag -28%, RXFP1 agonist -1%, Giardia kill 2 and Coupling enz 0.
For O=C(O)c1cn(C2CC2)c2cc(Cl)c(F)cc2c1=O the results were RXFP1 antagonist -13.
`O=C1C=C(Nc2ccc(F)cc2)c2ccccc2C1=O` gave gsp antagonist -2%, RXFP1 antagonist -14, gsp ag -14%, RXFP1 agonist -1% and Giardia kill 4.
N#CC1(C#N)[C@@H](C(=O)C23CC4CC(CC(C4)C2)C3)C12CCOCC2 was read as gsp antagonist 5%, RXFP1 antagonist 24, gsp ag -17%, RXFP1 agonist 1%, Giardia kill 4 and Coupling enz 1.
`CCC(C)n1nccc1NC(=O)C(C)OC(=O)c1cc2ccccc2[nH]1` (stereo not given) gave gsp antagonist -13%, RXFP1 antagonist -14, gsp ag -5%, RXFP1 agonist 0%, Giardia kill -19 and Coupling enz -1.
Screening C=CCn1c(NS(=O)(=O)c2ccccc2)c(S(=O)(=O)c2ccc(C)cc2)c2nc3ccccc3nc21 returned gsp antagonist -10%, gsp ag inconclusive, RXFP1 agonist 2%, Giardia kill 15 and Coupling enz -59*.
For O=C(Nc1nnc(C2=COCCO2)o1)c1ccc(Cc2ccccc2)cc1 the results were gsp antagonist 4%, RXFP1 antagonist -65*, gsp ag 4%[15.4 µM], RXFP1 agonist 0%, Giardia kill 18 and Coupling enz 10.
Screening c1ccc(-c2cn3c(n2)CCC3)cc1 returned gsp antagonist -3%, RXFP1 antagonist -1, gsp ag 1%, RXFP1 agonist 0%, Giardia kill -5 and Coupling enz 4.
O=c1c([N+](=O)[O-])cc(C(F)(F)F)cn1Cc1c(Cl)cccc1Cl was read as gsp antagonist 4%, RXFP1 antagonist 3, gsp ag -32%, RXFP1 agonist 0%, Giardia kill -91* and Coupling enz 5.
`Nc1ncnc2c1ncn2Cc1c(F)cccc1Cl` gave RXFP1 antagonist -6.

Screening data (PubChem)
